# Measurements as given in PubChem BioAssay (NCATS).
# “And” between values parts separate entries of the source, which are not always exact repeats. Equal values may be shown once. Inconclusive results are not listed. The source made the active and inactive calls. Unless noted, calls come from the whole dose curve; as a rule, active = well fitted curve in the direction sought with a large enough effect; inconclusive = small, poorly fitted or top-dose-only effect, or another doubt; inactive = no such curve, though single readings can be large; an effect the other way counts as inactive or inconclusive.
# Experiments:
# [1] = Primary qHTS for inhibitors of nuclear receptor binding SET domain protein 2 (NSD2) in an isogenic RCH-ACV NSD2 p.E1099K mutant (9B) (AID 1645876); note: nearly all actives have a fitted effect of over 70% in size; note: potency is the fitted concentration of half-maximal effect
# [2] = Primary qHTS for inhibitors of nuclear receptor binding SET domain protein 2 (NSD2) in an RCH-ACV wild type WT cells (2C) (AID 1645877); note: nearly all actives have a fitted effect of over 70% in size; note: potency is the fitted concentration of half-maximal effect
# [3] = biological target: Glutathione peroxidase 1 (Homo sapiens) (UniProt P07203); test: Primary qHTS Assay for Inhibitors of Recombinant Selenoprotein Glutathione Peroxidase 1 (GPX1) (AID 1845191); note: nearly all actives have a fitted effect of over 65% in size; note: potency is the fitted concentration of half-maximal effect
# Summary of the method: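 NADPH consumption tracked by fluorescence at 340/450 nm between t=0 and t=15 min, room temperature. Final mix: 10 nM GPX1, 100 nM glutathione reductase, 1 mM GSH, 0.5 mM NADPH, 0.5 mM cumene hydroperoxide, 0.01% BSA; 30 min compound–enzyme preincubation.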
# [4] = biological target: Phospholipid hydroperoxide glutathione peroxidase GPX4 (Homo sapiens) (UniProt P36969); test: Primary qHTS Assay for Inhibitors of Recombinant Selenoprotein Glutathione Peroxidase 4 (GPX4) (AID 1845192); note: nearly all actives have a fitted effect of over 65% in size; note: potency is the fitted concentration of half-maximal effect; for activity change, negative = inhibition: % is set by controls: 0 for no effect and ±100 for the full control effect
# Summary of the method: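 NADPH consumption followed by fluorescence at 340/450 nm, t=0 and after 15 min at room temperature. Reaction started with cumene hydroperoxide (0.5 mM final) after 30 min compound–GPX4 preincubation; final 200 nM GPX4, 100 nM GR, 1 mM GSH, 0.5 mM NADPH.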
# [5] = qHTS drug screen for cell cycle checkpoint inhibitors in PARPi-resistant BRCA-mutant ovarian cancer cell lines. (AID 1963452; calls by dose curve); conditions: PEO1/OlaR viability, CellTiter-Glo luminescence, 96 h, stronger effect = lower value
# Summary of the method: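 PEO1, PEO4 and PEO1/OlaR ovarian cancer cells, 600 per well, exposed 96 h at 37C to a dilution series. Viability read by CellTiter-Glo luminescence, normalized to DMSO and empty wells; activity summarized as Z-AUC.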
# [6] = NCATS anti-infectives library activity on HEK293 viability as a counter-qHTS vs the C. elegans viability qHTS (AID 1745854);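 note: HEK293 cells exposed to compounds for 24 hr before the viability read; % is set by controls: 0 for no effect and ±100 for the full control effect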
# Summary of the method: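 Counter-screen for cytotoxicity: HEK293, 24 hr, 37C, compounds up to 41.7 uM final (a dilution series, 1:5). Readout CellTiter-Glo luminescence, 10 min RT. Digitonin control, 83.3 uM final.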
# [7] = biological target: Catechol O-methyltransferase (Homo sapiens) (UniProt P21964); test: Confirmatory Screen for Target Class Profiling of Small Molecule Inhibitors of Methyltransferases (AID 1745852; calls by dose curve; note: potency is the fitted concentration of half-maximal effect; for activity change, negative = inhibition: % is set by controls: 0 for no effect and ±100 for the full control effect); conditions: MTase-Glo luminescence, SAH detection, recombinant enzyme; measured here: COMT max response; stronger effect = lower value
# [8] = biological target: Guanidinoacetate N-methyltransferase (Homo sapiens) (UniProt Q14353); test: as above; conditions: MTase-Glo luminescence, SAH detection, recombinant enzyme; activity change, negative = inhibition: at 57.3 µM (top of the series) unless noted
# [9] = biological target: Nicotinamide N-methyltransferase (Homo sapiens) (UniProt P40261); test: as above; conditions: MTase-Glo luminescence, SAH detection, recombinant enzyme; measured here: NNMT max response; stronger effect = lower value
# [10] = biological target: Phenylethanolamine N-methyltransferase (Homo sapiens) (UniProt P11086); test: as above; conditions: MTase-Glo luminescence, SAH detection, recombinant enzyme; measured here: PNMT max response; stronger effect = lower value
# [11] = NCATS anti-infectives library activity on the primary C. elegans qHTS viability assay (AID 1745855; calls by dose curve; note: potency is the fitted concentration of half-maximal effect)
# Summary of the method: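 GFP read-out by 488 nm laser cytometry at day 0, 3 and 7, gated on object perimeter, area and peak intensity, scored viability of PE254-GFP-FLuc worms exposed to compound in S medium with bacterial capsules at 21 °C.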
# [12] = biological target: Tyrosine-protein kinase Yes (Homo sapiens) (UniProt P07947); test: qHTS for small molecule inhibitors of Yes1 kinase: Primary Screen (AID 686947);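 note: plate controls were DMSO with enzyme for no effect and no-enzyme DMSO wells for full effect; nearly all actives have a fitted effect of over 60% in size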
# Summary of the method: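 ADP-Glo luminescence reports ADP formed by 4 nM Yes1 phosphorylating poly(E4Y) (0.3 mg/mL) with 0.1 mM ATP for 60 min at room temperature, following 20 min compound preincubation; normalised between DMSO wells with and without enzyme.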
# [13] = qHTS for small molecule inhibitors of Yes1 kinase: Counter Assay (AID 686950);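 note: no kinase present so only ADP-Glo detection of a fixed ADP amount is tested; luminescence from ADP-Glo reporting ADP in a fixed ATP and ADP mixture; 0% = DMSO wells with ATP plus ADP and -100% = ATP-only wells without ADP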
# Summary of the method: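 ADP-Glo luminescence read after a 60 min room-temperature incubation of compound with an ATP/ADP mix (0.08 mM/0.02 mM) and no kinase, following a 20 min compound preincubation. Signal scaled between ATP+ADP (max) and 0.1 mM ATP-only (min) wells; Tris pH 7.5, Mg2+, DTT.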
# [14] = measured here: PEO1 parental Z-AUC
# Sequence of Catechol O-methyltransferase (Homo sapiens) (P21964 whole entry, looked up): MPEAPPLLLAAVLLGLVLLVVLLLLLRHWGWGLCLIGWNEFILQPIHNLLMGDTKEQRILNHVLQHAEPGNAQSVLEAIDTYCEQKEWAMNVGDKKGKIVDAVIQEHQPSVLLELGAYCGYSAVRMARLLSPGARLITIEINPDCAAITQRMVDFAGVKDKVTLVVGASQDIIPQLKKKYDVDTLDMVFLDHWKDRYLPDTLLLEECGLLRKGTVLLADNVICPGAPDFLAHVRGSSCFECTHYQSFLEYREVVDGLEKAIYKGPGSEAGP
# Sequence of Phenylethanolamine N-methyltransferase (Homo sapiens) (P11086 whole entry, looked up): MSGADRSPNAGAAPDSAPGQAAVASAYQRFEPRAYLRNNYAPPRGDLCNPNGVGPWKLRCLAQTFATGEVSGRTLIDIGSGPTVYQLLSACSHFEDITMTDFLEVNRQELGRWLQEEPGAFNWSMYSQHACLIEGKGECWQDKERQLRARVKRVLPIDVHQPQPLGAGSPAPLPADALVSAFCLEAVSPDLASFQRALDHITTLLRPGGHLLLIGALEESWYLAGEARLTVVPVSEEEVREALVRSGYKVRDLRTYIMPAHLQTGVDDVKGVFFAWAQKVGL
# Sequence of Glutathione peroxidase 1 (Homo sapiens) (P07203 whole entry, looked up): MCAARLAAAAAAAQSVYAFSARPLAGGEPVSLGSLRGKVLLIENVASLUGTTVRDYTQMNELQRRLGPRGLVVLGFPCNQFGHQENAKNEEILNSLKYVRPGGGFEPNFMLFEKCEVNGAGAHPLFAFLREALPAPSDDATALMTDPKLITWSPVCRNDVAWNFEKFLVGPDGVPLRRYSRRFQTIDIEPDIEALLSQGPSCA
# Sequence of Nicotinamide N-methyltransferase (Homo sapiens) (P40261 whole entry, looked up): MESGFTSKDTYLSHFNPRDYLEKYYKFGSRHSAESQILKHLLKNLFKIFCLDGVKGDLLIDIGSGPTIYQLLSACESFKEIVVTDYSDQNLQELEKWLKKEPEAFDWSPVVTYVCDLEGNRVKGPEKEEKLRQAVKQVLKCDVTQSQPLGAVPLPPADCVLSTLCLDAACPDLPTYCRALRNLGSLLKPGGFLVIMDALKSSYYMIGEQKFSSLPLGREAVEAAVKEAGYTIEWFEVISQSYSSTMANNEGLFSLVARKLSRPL
# Sequence of Phospholipid hydroperoxide glutathione peroxidase GPX4 (Homo sapiens) (P36969 whole entry, looked up): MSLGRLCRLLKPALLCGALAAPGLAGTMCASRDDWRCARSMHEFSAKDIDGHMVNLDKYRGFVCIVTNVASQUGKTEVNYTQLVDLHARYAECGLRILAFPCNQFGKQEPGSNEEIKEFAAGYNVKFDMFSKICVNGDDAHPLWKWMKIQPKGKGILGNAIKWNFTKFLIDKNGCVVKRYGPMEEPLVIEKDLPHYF
# Sequence of Tyrosine-protein kinase Yes (Homo sapiens) (P07947 whole entry, looked up): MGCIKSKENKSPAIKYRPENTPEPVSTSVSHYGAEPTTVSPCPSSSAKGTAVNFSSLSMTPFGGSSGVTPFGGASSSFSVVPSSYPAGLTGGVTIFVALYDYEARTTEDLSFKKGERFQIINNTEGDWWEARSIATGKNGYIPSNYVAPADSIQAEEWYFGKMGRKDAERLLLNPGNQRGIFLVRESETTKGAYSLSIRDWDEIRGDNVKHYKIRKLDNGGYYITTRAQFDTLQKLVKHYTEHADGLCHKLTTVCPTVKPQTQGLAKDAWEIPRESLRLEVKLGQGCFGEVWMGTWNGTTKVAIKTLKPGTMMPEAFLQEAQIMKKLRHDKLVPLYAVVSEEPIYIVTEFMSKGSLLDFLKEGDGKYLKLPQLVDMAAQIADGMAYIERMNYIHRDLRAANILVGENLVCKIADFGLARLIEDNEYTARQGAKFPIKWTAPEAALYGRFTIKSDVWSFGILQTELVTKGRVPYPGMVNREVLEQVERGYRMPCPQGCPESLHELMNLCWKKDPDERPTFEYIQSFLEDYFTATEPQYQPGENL
structure (smiles),measurement,setting,value
Cc1ccc(Sc2ccccc2N2CCNCC2)c(C)c1,Potency,[1],10.5 µM (active)
same,Potency,[2],7.42 µM (active)
same,Potency,[3],inactive
same,Potency,[4],inactive
same,Z-AUC,[5],0.87 (inactive)
same,Z-AUC,[5]; [14],0.0255
same,Z-AUC,[5]; measured here: PEO4 Z-AUC,-0.0248
O=c1c(-c2ccc(O)cc2)coc2cc(O[C@@H]3O[C@H](CO)[C@@H](O)[C@H](O)[C@H]3O)ccc12,Potency,[1],16.6 µM (active)
same,Potency,[2],16.6 µM (active)
same,outcome,[6],inactive
same,Potency,[3],inactive
same,Potency,[4],inactive
same,Z-AUC,[5],1.43 (inactive)
same,Z-AUC,[5]; [14],1.29
same,Z-AUC,[5]; measured here: PEO4 Z-AUC,1.57
CCNC(=O)Nc1ccc(-c2nc3c(c(N4CCOC[C@@H]4C)n2)CCN(C2COC2)C3)cc1,Potency,[1],0.833 µM (active)
same,Potency,[2],0.742 µM (active)
same,Potency,[3],inactive
same,Potency,[4],inactive
same,Z-AUC,[5],0.987 (inactive)
same,Z-AUC,[5]; [14],1.46
same,Z-AUC,[5]; measured here: PEO4 Z-AUC,1.27
Oc1cccc(Nc2ncnc3sc4c(c23)CCCC4)c1,Potency,[1],9.2 µM (active)
same,Potency,[2],8.2 µM (active)
same,Potency,[3],inactive
O=C1Nc2ccccc2/C1=C/c1cc(O)ccc1O,Potency,[1],16.4 µM (active)
same,Potency,[2],18.4 µM (active)
same,activity,[7],-4.65%
same,"activity change, negative = inhibition",[8],-0.984%
same,activity,[9],-18.3%
same,activity,[10],-2.66%
same,Potency,[3],inactive
CCN1/C(=C/C(C)=O)Sc2ccc(OC(C)=O)cc21,Potency,[1],16.4 µM (active)
same,Potency,[2],20.6 µM (active)
same,Potency,[3],inactive
CC(=O)O/N=C1/C(c2c(O)[nH]c3cc(Br)ccc23)=Nc2ccccc21,Potency,[1],1.84 µM (active) and 2.09 µM (active)
same,Potency,[2],2.06 µM (active) and 2.09 µM (active)
same,outcome,[6],inactive
same,Potency,[11],20.5 µM (active)
same,Potency,[3],inactive
same,Potency,[4],inactive
same,Z-AUC,[5],-1.48 (inactive)
same,Z-AUC,[5]; [14],0.461
same,Z-AUC,[5]; measured here: PEO4 Z-AUC,-0.699
Nc1n[nH]c(N)c1N=Nc1ccc(O)cc1,Potency,[1],13 µM (active)
same,Potency,[2],14.6 µM (active)
same,Potency,[3],inactive
Nc1nonc1-c1nc2cnccc2n1C1CCCCC1,outcome,[12],inactive
same,outcome,[13],inactive
same,Potency,[1],5.17 µM (active)
same,Potency,[2],2.91 µM (active)
same,activity,[7],-23.3%
same,Potency,[8],27.1 µM (active)
same,activity,[9],-44.1%
same,activity,[10],-20.9%
same,Potency,[3],inactive
Nc1ncccc1-c1nc2ccc(-c3ccccc3)nc2n1-c1ccc(C2(N)CCC2)cc1,Potency,[1],0.118 µM (active)
same,Potency,[2],0.186 µM (active)
same,Potency,[3],23 µM (active)
same,Potency,[4],22.7 µM (active)
same,Z-AUC,[5],-0.599 (inactive)
same,Z-AUC,[5]; [14],-0.0298
same,Z-AUC,[5]; measured here: PEO4 Z-AUC,-0.137
CCCS(=O)(=O)c1nc(NC2CC2)cc(-c2ccc3c(ccn3C3CC(C)(C)NC(C)(C)C3)c2)n1,Potency,[1],2.48 µM (active)
same,Potency,[2],2.21 µM (active)
same,activity,[7],-4.11%
same,"activity change, negative = inhibition",[8],1.84% [at 19.1 µM]
same,activity,[9],-12%
same,activity,[10],-6.24%
same,Potency,[3],inactive
same,Potency,[4],inactive
same,Z-AUC,[5],-1.38 (inactive)
same,Z-AUC,[5]; [14],-1.22
same,Z-AUC,[5]; measured here: PEO4 Z-AUC,-1.57
Cc1ccc(-c2nn(C(C)(C)CNC(=O)c3ccncc3)c3ncnc(N)c23)cc1,Potency,[1],8.33 µM (active)
same,Potency,[2],7.42 µM (active)
same,Potency,[3],inactive
same,Potency,[4],inactive
same,Z-AUC,[5],-0.525 (inactive)
same,Z-AUC,[5]; [14],-1.23
same,Z-AUC,[5]; measured here: PEO4 Z-AUC,-1.14
COc1cc2c(NC3CCN(C)CC3)nc(N3CCCN(C)CC3)nc2cc1OCCCN(C)C,Potency,[1],inactive
same,Potency,[2],inactive
same,activity,[7],3.04%
same,"activity change, negative = inhibition",[8],3.96%
same,activity,[9],-9.37%
same,activity,[10],-4.66%
same,Potency,[3],inactive
same,Potency,[4],18 µM (active)
same,Z-AUC,[5],-0.893 (inactive)
same,Z-AUC,[5]; [14],-0.915
same,Z-AUC,[5]; measured here: PEO4 Z-AUC,-1.6
CC[C@]12C=CCN3CC[C@@]4(c5cc([C@@]6(C(=O)OC)CC7C[C@@H](C(C)(F)F)CN(Cc8c6[nH]c6ccccc86)C7)c(OC)cc5N(C)[C@H]4[C@@](O)(C(=O)OC)[C@@H]1OC(C)=O)[C@@H]32 (stereo partly drawn),Potency,[1],0.263 µM (active)
same,Potency,[2],0.186 µM (active)
O=C(/C=C/c1ccc2ccccc2n1)c1ccncc1,Potency,[1],3.66 µM (active)
same,Potency,[2],4.11 µM (active)
same,Potency,[3],inactive
O=C1N=C(O)S/C1=C\c1ccc2nccnc2c1,Potency,[1],18.4 µM (active)
same,Potency,[2],20.6 µM (active)
C=CC(C)(/C=C/c1ccc(O)cc1)CCC=C(C)C (stereo not drawn),Potency,[1],20.6 µM (active)
same,Potency,[2],18.4 µM (active)
same,Potency,[3],inactive
CCOC(=O)CCNc1cc(N2CCc3ccccc3CC2)nc(-c2ccccn2)n1,Potency,[1],2.35 µM (active)
same,Potency,[2],2.63 µM (active)
same,Potency,[3],inactive
same,Potency,[4],inactive
same,Z-AUC,[5],0.71 (inactive)
same,Z-AUC,[5]; [14],0.271
same,Z-AUC,[5]; measured here: PEO4 Z-AUC,-0.212
N#Cc1c(N)nc(N)nc1N[C@H](c1nc2c(F)ccc(Cl)c2c(=O)n1-c1cccnc1)C1CC1,Potency,[1],0.417 µM (active)
same,Potency,[2],0.417 µM (active)
same,Potency,[3],inactive
same,Potency,[4],inactive
same,Z-AUC,[5],-1.77 (inactive)
same,Z-AUC,[5]; [14],-0.776
same,Z-AUC,[5]; measured here: PEO4 Z-AUC,-0.121
C=C1C(=O)OC2/C=C(/C)CC/C=C(/C)CCC12 (stereo not drawn),Potency,[1],11.8 µM (active)
same,Potency,[2],8.33 µM (active)
same,Potency,[3],inactive
same,Potency,[4],inactive
same,Z-AUC,[5],1.69 (inactive)
same,Z-AUC,[5]; [14],1.29
same,Z-AUC,[5]; measured here: PEO4 Z-AUC,1.11
